molecular target: NR4A3; experiment: pooled miR-30 sensor sort-seq; sequence = guide strand; details: shRNA

Sequence	sensor-assay potency score (higher = more potent)
TAAGTAATGTCTGATCTTCTTT	-0.546
TTTTTCTGCACTGTTCTCTTGA	0.598
TAATGTCTGATCTTCTTTGGGG	0.115
TAAACTGCTTGTGATCTTGTTG	-0.255
TCCAACACTGAGACACTTCTGA	-0.139
TGGTCTTTTAAACTGCTTGTGA	-0.937
TTGCATAGCTCTTCGACTCTCT	0.177
TCTTGTTGCATAGCTCTTCGAC	-0.437
TATCTGTACGGACAACTTCTTT	-1
TTGAAGTACATGGAGGTGCTGG	-0.481
ATCGACAGTACTGACATCGGTT	-0.324

molecular target: NRGN; experiment: as above; details: shRNA

Sequence	sensor-assay potency score (higher = more potent)
TGTCTAGAATGTCGTCGTCCGG	-1.75
TTTGCATAAACAAGAGAGCTGG	-0.297
TCTTTATCTTCTTCCGCGCCAT	-0.595
TAGAATGTCGTCGTCCGGCTTG	-0.236
TTTAGCTGCGCACAGAACGAAA	-1.54
TATCTTCTTCCGCGCCATGTGG	-1.11
TCGTCGTCCGGCTTGGAGCAGG	-0.878
TCTAGAATGTCGTCGTCCGGCT	-0.833
TTTATCTTCTTCCGCGCCATGT	-1.14
TATTGTTCACATTCCAACCCAG	-0.138
TTGCATAAACAAGAGAGCTGGA	0.0661
TTTCTTTAAGTGAGTGTGCTTG	-0.361

Reference: the OligoGym collection
